In assay [1] the target is ATP-dependent 6-phosphofructokinase (Trypanosoma brucei brucei) (UniProt O15648). The experiment in a line: qHTS Assay to Find Inhibitors of T. brucei phosphofructokinase: hit validation (AID 492961).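 Further: luminescence reports ADP formed as PFK phosphorylates fructose-6-phosphate with ATP; series mostly up to about 51 µM.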 The method in brief: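 ADP-Glo luminescence read-out of ADP formed by 1.25 nM PFK from 0.1 mM ATP and 0.5 mM F6P (TEA pH 8.0, 45 min, RT). Compounds titrated; activity normalized to no-enzyme and full-enzyme controls.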
Chain of ATP-dependent 6-phosphofructokinase (Trypanosoma brucei brucei) (O15648 whole entry, looked up): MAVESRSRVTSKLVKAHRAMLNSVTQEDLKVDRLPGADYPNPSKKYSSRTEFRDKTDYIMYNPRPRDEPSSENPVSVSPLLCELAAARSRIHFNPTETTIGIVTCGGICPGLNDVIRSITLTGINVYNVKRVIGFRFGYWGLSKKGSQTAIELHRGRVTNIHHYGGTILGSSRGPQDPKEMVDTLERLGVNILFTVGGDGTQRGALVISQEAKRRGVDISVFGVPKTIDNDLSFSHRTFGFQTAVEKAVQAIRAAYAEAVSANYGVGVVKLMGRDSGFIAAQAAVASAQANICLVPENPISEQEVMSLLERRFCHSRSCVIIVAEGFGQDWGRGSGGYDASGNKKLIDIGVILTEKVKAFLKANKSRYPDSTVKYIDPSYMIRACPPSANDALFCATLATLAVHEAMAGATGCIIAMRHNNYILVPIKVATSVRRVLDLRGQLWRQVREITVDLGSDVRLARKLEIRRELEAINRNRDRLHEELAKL
A general note: Quantitative high-throughput screening tests each substance at several concentrations.

The target in assay [2] is Ubiquitin carboxyl-terminal hydrolase 1 (Homo sapiens) (UniProt O94782). The experiment in a line: Inhibitors of USP1/UAF1: Pilot qHTS (AID 504865). Further: nearly all actives have a fitted effect of over 35% in size. Further: potency means the concentration at half of the fitted maximal effect. The procedure, abridged:
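USP1/UAF1 complex (1nM) preincubated with compound 15 min at room temperature, then Ub-Rho substrate (150nM final) added. Fluorescence read kinetically at 480/540 nm, 6 reads every 60 seconds. Buffer: 50mM HEPES pH 7.8, 0.5mM EDTA, 0.1 mg/ml BSA, 1mM TCEP, 0.01% Tween-20.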

Assay [3] deals with Transient receptor potential cation channel subfamily V member 1 (Homo sapiens) (UniProt Q8NER1). Description: HTS Assay for Compounds that Act as Enhancers of the Vanilloid Receptor 1 (AID 488979). The procedure, abridged:
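Calcium influx kinetics via Fluo-8 (480/520 nm) in TRPV1-expressing cells, 2000/well cultured overnight at 35.5C. Compound-alone read 3 min (agonist phase), followed by EC20 capsaicin challenge for 2 min (enhancer phase).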

The target in assay [4] is Thyrotropin receptor (Homo sapiens) (UniProt P16473). The experiment in a line: qHTS Assay for Antagonists of the Thyroid Stimulating Hormone Receptor (AID 488980). Further: series mostly up to about 58 µM. The procedure, abridged: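 HEK293 cells transfected with human TSHR, suspended in HEPES-buffered HBSS with 70 uM RO 20-1724, were treated with compounds plus TSH at EC80 (4 nM final). cAMP was measured by competitive HTRF (cryptate anti-cAMP antibody, cAMP-d2 acceptor).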
Chain of Thyrotropin receptor (Homo sapiens) (P16473 whole entry, looked up): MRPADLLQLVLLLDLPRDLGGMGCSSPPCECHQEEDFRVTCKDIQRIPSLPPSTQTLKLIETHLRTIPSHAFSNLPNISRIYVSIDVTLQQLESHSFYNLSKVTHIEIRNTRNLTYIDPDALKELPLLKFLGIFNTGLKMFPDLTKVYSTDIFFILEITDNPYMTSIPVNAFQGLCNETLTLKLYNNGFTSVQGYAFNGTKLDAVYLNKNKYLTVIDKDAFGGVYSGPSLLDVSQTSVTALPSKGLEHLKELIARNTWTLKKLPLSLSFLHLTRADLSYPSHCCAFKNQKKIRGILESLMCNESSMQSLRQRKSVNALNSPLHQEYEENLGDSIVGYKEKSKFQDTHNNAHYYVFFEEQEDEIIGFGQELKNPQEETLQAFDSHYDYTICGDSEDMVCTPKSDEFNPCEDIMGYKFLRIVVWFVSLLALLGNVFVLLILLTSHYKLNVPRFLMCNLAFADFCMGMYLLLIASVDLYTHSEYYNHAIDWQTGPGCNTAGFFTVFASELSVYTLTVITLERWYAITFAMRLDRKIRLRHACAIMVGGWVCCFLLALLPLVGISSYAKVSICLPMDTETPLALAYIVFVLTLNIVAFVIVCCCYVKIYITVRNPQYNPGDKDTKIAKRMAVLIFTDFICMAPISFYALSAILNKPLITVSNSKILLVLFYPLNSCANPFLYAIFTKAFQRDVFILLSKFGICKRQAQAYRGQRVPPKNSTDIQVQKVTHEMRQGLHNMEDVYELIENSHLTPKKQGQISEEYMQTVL

Assay [5] addresses Tyrosyl-DNA phosphodiesterase 1 (Homo sapiens) (UniProt Q9NUW8). Description: Confirmation Assay for Inhibitors of Tyrosyl-DNA Phosphodiesterase (TDP1) (AID 489007). Further: potency means the concentration at half of the fitted maximal effect; nearly all actives have a fitted effect of over 40% in size. The note with it: recombinant human TDP1 enzymatic activity, dose-response. The method in brief:
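AlphaScreen assay of tyrosine-FITC cleavage from a biotinylated DNA substrate (15 nM) by E. coli-expressed human Tdp1 (1 nM). Sequence: compound preincubation 15 min, reaction 5 min, bead detection 10 min, all at room temperature. No-enzyme wells give maximum signal.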

The target in assay [6] is Thyrotropin-releasing hormone receptor (Homo sapiens) (UniProt P34981). The experiment in a line: qHTS for Small Molecule Agonists and Allosteric Enhancers of Human TRH Receptor: Validation Screen for Agonists (AID 493127;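 active means calcium activation more than 3 SD above the typical response in the agonist read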;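 further: intracellular calcium rise by fluo-8 fluorescence before TRH EC20 addition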). The note with it: TRH receptor agonist cell assay; at 2 µM; stronger effect = higher value. The method in brief: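 Compound-evoked intracellular calcium release in fluo-8-loaded TRHR cells, read kinetically on FDSS (Ex 480/Em 530, 1 s/cycle) after 23 nL pintool transfer. Agonist phase preceded 10 nM TRH EC20 addition.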
Chain of Thyrotropin-releasing hormone receptor (Homo sapiens) (P34981 whole entry, looked up): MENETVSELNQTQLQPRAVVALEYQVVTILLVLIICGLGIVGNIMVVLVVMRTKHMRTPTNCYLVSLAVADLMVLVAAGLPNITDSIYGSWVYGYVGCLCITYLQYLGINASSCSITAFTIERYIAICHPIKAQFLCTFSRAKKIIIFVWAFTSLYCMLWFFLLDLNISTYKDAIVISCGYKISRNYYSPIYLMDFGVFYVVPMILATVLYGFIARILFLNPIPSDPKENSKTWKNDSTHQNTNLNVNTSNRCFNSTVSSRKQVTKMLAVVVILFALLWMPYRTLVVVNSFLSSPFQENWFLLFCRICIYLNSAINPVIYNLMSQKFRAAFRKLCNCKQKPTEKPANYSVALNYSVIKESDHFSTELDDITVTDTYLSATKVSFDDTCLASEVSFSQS

Assay [7] concerns the target Galactokinase (Homo sapiens) (UniProt P51570). The experiment in a line: qHTS Validation Assay for Inhibitors of Human Galactokinase (GALK) (AID 493189). The method in brief: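 GALK (5 nM) with 35 uM ATP and 100 uM galactose in HEPES pH8.0, MgCl2, NaCl, DTT, BSA; 1 h at room temperature. Residual ATP read by Kinase-Glo Plus luminescence after 10 min.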
Assay [8] can be described thus: Validation screen for small molecules that induce DNA re-replication in SW480 colon adenocarcinoma cells (AID 504364). The procedure, abridged:
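Image-based DNA content read-out: Hoechst stain 40 min, total nuclear fluorescence intensity (ex 405 nm, em 500-530 nm) after 48 h compound exposure of 250 SW480 cells/well at 37 C, 5% CO2, versus DMSO vehicle.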

Assay [9] can be described thus: qHTS for Inhibitors of ATXN expression: Validation of Cytotoxic Assay (AID 588349). Further: potency means the concentration at half of the fitted maximal effect. The method in brief:
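Cytotoxicity counter-screen: ATP-based luminescent viability (CellTiter Glo) after 72 hr exposure of HEK293 cells to a compound titration at 37 degrees C.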

Assay [10] concerns the target D(1A) dopamine receptor (Homo sapiens) (UniProt P21728). The experiment in a line: HTS Assay for Allosteric Agonists of the Human D1 Dopamine Receptor: Primary Screen for Agonists (AID 488981). The procedure, abridged: (§1)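 Calcium flux in an inducible, force-coupled HEK293 Trex D1 line (overnight at 30 C): agonist mode is the 180 s kinetic read after compound; potentiator mode is the following 180 s read after dopamine at EC20.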

Assay [11] shares this target. Description: HTS Assay for Allosteric Agonists of the Human D1 Dopamine Receptor: Primary Screen for Potentiators (AID 488982). The method in brief:
as §1

Assay [12] shares this target. Description: HTS Assay for Allosteric Agonists of the Human D1 Dopamine Receptor: Primary Screen for Antagonists (AID 488983).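 Further: calcium flux response to an EC80 dopamine challenge measured with no-wash dye; nearly all actives have a fitted effect of over 65% in size.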 The method in brief:
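Calcium-flux read-out in inducible HEK293 T-REx cells expressing D1, dye-loaded 30–90 min at room temperature. Kinetic reads: 180 s after compound (agonist phase), then 180 s after an EC80 dopamine challenge.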

Assay [13] in a line: Validation screen for small molecules that induce genotoxicity in human embryonic kidney (HEK293T) cells expressing luciferase-tagged ELG1 (AID 493106). The procedure, abridged:
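ELG1-luciferase reporter readout (ONE-Glo, 30 min, room temperature) after 16 hr compound treatment at 37 °C of HEK293T cells at 2,000 per well. Rising luminescence flags genotoxic stress.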

Assay [14] is described as follows: qHTS for Inhibitors of Cell Surface uPA Generation: Validation Assay (AID 493164).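 Further: RAW 264.7 macrophage cells exposed to compound for 18 h.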 The procedure, abridged:
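ATP-Lite luminescence read-out: ATP remains high when uPA activity-dependent LF translocation into the cytoplasm is blocked. RAW 264.7 cells, 18 h compound exposure at 37 C; 7-point titration, 2.45 nM to 38.3 uM final.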

Assay [15] has as its target ATPase family AAA domain-containing protein 5 (Homo sapiens) (UniProt Q96QE3). The experiment in a line: Validation screen for small molecules that inhibit ELG1-dependent DNA repair in human embryonic kidney (HEK293T) cells expressing luciferase-tagged ELG1 (AID 493107). Further: potency means the concentration at half of the fitted maximal effect; nearly all actives have a fitted effect of over 70% in size. The procedure, abridged:
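Luciferase read-out, ONE-Glo, 30 min at room temperature, follows 16 h co-exposure at 37 C of compound and the DNA-damaging agent 5-fluorouridine. Cells: HEK293T with ELG1-luciferase fusion, 2,000 per well, DMSO as vehicle.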

Assay [16] has as its target Peptidyl-prolyl cis-trans isomerase NIMA-interacting 1 (Homo sapiens) (UniProt Q13526). Description: qHTS Validation Assay to Find Inhibitors of Pin1 (AID 504536; active means well fitted inhibition curve with a large enough effect in the polarisation, with a control signal flat, not every such curve was filed as active; the % refers to the polarisation). The method in brief:
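Fluorescence polarization competition: compounds (titration) displace HiFluor-488-labeled Pin1-1b peptide from Pin1 (0.3 uM final) in pH 7.5 HEPES buffer with DTT, 10 min at room temperature; %Activity normalized to no-enzyme wells, curves fitted.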

Assay [17] deals with Phosphoglycerate kinase, glycosomal (Trypanosoma brucei brucei) (UniProt P07378). Description: qHTS Validation Assay to Find Inhibitors of Phosphoglycerate Kinase (AID 504547). The method in brief: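 Luminescence end-point (Kinase-Glo Plus, 10 min) after a 60 min room-temperature coupled reaction. GAPDH at 100nM final supplies 1,3-BPG to PGK. Buffer: 100mM TEA pH 7.6, 5mM MgCl2, 0.01% Tween-20. Wells lacking PGK served as controls.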

Unmarked numbers belong to inactive results. Results filed as inconclusive are left out. Entries that show only a call come without a potency. Active and inactive are the calls of the source. Unless noted, the call rests on the fitted dose curve; in most records, active means well fitted curve in the direction sought with a large enough effect; inconclusive means small, poorly fitted or top-dose-only effect, or another doubt; inactive means no such curve, though single readings can be large; an effect the other way counts as inactive or inconclusive.

Chain of D(1A) dopamine receptor (Homo sapiens) (P21728 whole entry, looked up): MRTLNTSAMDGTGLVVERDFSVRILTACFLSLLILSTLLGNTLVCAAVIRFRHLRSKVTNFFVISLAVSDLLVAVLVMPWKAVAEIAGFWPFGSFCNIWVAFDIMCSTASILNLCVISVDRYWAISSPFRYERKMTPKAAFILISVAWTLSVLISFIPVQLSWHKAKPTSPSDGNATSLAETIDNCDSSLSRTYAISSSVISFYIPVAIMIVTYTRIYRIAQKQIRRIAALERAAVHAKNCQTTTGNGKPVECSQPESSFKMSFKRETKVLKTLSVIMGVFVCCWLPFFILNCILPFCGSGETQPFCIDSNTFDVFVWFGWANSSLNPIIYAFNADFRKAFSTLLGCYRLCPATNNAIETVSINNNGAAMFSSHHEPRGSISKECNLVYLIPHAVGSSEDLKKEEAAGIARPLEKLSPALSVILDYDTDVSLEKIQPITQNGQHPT
Chain of Galactokinase (Homo sapiens) (P51570 whole entry, looked up): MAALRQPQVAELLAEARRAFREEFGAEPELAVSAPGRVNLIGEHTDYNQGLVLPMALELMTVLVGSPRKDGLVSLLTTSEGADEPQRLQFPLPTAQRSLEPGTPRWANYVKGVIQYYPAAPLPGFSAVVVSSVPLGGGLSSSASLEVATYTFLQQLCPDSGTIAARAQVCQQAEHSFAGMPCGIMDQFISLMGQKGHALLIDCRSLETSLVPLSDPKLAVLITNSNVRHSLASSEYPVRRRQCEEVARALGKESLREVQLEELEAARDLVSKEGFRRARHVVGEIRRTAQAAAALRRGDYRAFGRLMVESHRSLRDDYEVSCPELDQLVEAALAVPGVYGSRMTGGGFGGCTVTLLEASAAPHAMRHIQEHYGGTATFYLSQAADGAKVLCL
Chain of Ubiquitin carboxyl-terminal hydrolase 1 (Homo sapiens) (O94782 whole entry, looked up): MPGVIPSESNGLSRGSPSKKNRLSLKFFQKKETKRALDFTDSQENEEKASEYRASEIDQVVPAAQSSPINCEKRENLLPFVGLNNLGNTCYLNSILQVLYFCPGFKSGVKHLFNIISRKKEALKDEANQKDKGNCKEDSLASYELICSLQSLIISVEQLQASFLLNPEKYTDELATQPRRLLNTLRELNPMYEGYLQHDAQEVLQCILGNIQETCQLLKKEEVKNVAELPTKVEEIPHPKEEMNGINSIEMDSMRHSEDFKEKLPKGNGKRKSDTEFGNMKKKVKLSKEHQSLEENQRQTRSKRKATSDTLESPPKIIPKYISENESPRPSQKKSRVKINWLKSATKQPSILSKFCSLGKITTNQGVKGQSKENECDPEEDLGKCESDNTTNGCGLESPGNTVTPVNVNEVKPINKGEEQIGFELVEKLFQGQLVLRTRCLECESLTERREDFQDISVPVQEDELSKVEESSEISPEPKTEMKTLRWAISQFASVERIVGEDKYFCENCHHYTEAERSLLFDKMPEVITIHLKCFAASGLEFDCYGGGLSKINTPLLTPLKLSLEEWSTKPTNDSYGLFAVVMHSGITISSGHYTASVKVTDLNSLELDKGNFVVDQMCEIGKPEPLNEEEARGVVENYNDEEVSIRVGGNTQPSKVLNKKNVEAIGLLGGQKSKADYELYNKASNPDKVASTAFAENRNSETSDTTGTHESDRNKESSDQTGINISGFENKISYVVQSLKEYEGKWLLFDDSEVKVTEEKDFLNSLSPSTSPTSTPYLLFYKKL
Chain of Transient receptor potential cation channel subfamily V member 1 (Homo sapiens) (Q8NER1 whole entry, looked up): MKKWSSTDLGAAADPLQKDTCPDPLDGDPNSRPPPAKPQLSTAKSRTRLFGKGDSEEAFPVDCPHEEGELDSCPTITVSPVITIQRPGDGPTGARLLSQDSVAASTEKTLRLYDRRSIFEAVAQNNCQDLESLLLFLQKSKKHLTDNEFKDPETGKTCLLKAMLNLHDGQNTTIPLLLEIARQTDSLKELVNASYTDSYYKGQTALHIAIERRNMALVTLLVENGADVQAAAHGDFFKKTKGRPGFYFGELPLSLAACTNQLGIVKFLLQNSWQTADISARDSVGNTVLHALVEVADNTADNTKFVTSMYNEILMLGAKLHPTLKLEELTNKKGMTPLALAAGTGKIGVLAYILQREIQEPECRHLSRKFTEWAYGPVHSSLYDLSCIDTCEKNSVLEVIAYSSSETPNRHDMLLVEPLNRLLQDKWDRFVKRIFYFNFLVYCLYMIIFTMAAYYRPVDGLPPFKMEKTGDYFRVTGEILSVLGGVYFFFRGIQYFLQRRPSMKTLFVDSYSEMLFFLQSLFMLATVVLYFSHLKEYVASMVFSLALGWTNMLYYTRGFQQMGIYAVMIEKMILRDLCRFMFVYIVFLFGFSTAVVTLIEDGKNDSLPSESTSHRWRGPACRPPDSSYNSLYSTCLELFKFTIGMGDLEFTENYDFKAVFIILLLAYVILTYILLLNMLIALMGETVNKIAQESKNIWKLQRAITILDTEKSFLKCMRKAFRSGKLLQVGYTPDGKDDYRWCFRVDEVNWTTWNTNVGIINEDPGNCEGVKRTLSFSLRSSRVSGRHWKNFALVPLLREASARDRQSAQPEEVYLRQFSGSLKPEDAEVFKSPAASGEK
Chain of Tyrosyl-DNA phosphodiesterase 1 (Homo sapiens) (Q9NUW8 whole entry, looked up): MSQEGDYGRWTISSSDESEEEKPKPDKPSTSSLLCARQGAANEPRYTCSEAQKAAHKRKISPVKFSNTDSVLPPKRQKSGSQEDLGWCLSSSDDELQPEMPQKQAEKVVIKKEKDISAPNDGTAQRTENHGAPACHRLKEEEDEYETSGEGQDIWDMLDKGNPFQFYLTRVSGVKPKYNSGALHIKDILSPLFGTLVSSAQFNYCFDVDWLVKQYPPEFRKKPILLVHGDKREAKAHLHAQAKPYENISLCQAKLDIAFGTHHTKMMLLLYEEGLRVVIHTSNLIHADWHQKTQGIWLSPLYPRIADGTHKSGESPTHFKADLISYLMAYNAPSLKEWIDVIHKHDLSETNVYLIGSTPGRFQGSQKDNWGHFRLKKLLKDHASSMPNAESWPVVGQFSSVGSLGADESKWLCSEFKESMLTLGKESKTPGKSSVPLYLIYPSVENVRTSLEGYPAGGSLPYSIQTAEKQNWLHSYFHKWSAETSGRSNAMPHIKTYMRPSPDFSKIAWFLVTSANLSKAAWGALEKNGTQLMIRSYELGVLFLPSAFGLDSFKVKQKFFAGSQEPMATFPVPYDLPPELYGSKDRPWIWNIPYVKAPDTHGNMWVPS
Chain of Peptidyl-prolyl cis-trans isomerase NIMA-interacting 1 (Homo sapiens) (Q13526 whole entry, looked up): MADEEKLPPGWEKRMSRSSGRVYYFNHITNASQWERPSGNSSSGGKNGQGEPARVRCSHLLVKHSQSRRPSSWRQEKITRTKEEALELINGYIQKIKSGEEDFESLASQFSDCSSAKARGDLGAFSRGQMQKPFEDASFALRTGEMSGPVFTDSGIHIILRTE

`CCCCCCCCCCCC(=O)[O][Sn]([CH2]CCC)([CH2]CCC)[O]C(=O)CCCCCCCCCCC`: the outcome in assay [1] was inactive.
With `CCCSc1ccc2nc(NC(=O)OC)[nH]c2c1`, the call in [1] was inactive. Besides, the Potency result in [2] was “inactive”.
With `O=C(CCN1CCN(CCO)CC1)N1c2ccccc2Sc2ccc(C(F)(F)F)cc21`, the result in assay [1] was inactive. The Potency result in [2] was “inactive”.
For `O=C(Nc1ccc(C(=O)O)c(O)c1)c1ccccc1`, the result in [1] was inactive.
Turning to `CO/N=C(\C(=O)N[C@@H]1C(=O)N2C(C(=O)O)=C(COC(C)=O)CS[C@H]12)c1csc(N)n1` (stereo in doubt), the result in assay [3] and in assay [4] was inactive. In [5], the Potency is 7.94 µM (active). Further, the activation in assay [6] is 0.688%. Besides, the Potency result in assay [7] and in assay [8] was “inactive” each time.
Consider `CC1(C)C[C@@H]1C(=O)N/C(=C\CCCCSC[C@H](N)C(=O)O)C(=O)O`, for which, in assay [1], the compound was called inactive. Further, in assay [2], the Potency entry was “inactive”.
Turning to `N.N.O=C(O)C1(C(=O)O)CCC1.[Pt]`, the outcome in [3] and in assay [4] was inactive. Besides, the activation in assay [6] is -0.5%. The Potency entry in assay [7], in [8] and in [9] was “inactive” each time. Also, the Potency in [2] was 28.2 µM (active).
For `CCCCC[C@H](O)/C=C/[C@@H]1[C@@H](C/C=C\CCCC(=O)O)[C@@H](O)C[C@H]1O`, the compound was called inactive in assay [1]. Besides, the Potency result in [2] was “inactive”.
For the compound `N.N.N.N.N.N.N.N.N.N.N.N.N.N.O.O.[Ru+4].[Ru+5].[Ru+5]`, the Potency result in assay [10], in [11], in assay [12] and in assay [13] was “inactive” throughout. The result in assay [14] was inactive. For the same compound, in [9], the Potency is 28.2 µM (active).
On to `CC(C)(C)NCC(O)COc1nsnc1N1CCOCC1` (stereo not given), for which the outcome in assay [3] was inactive. Also, the Potency result in assay [7] and in assay [8] was “inactive” each time.
As for `Nc1cc(-c2ccncc2)c[nH]c1=O`, in assay [1], the compound was classed as inactive.
For the compound `O=C1CN(/N=C/c2ccc(-c3ccc([N+](=O)[O-])cc3)o2)C(=O)N1`, in assay [1], the compound was called inactive. For the same compound, the Potency result in assay [2] was “inactive”.
Turning to `CCCCCCOc1ccccc1C(N)=O`, the outcome in assay [1] was inactive.
In the case of `COc1cc(/C=C/C(=O)N2CCN(CC(=O)N3CCCC3)CC2)cc(OC)c1OC`, the result in assay [1] was inactive. In addition, the Potency result in assay [2] is “inactive”.
As for `COc1ccc2c(c1)CCC1C2CC[C@@]2(C)C1CC[C@@H]2NCCCCCCN1C(=O)CCC1=O` (stereo not given in full), the Potency result in assay [11], in assay [13], in assay [16], in assay [17] and in assay [2] was “inactive” each time. In addition, in assay [15], the Potency was 25.9 µM (active). Moreover, the compound was classed as inactive in assay [14].

The values above are taken from PubChem BioAssay (NCATS).
